In PubChem BioAssay one finds z-score data, which are given here for ten compounds.

The source made the active and inactive calls.

A short description of this assay: PSAC antagonists in infected red cells, primary screen, cell-based, P. falciparum Indochina, OD700, 2 h (AID 1155).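 Note: lysis reports solute entry through the parasite surface anion channel PSAC; channel blockers reduce lysis of infected cells.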 To be noted: P. falciparum Indochina infected erythrocytes, osmotic lysis OD700; higher = more signal, called active from +8 up or from −8 down.
For `COc1ccc([Si](C)(C)[C@@H]2[C@@H](CCO)O[C@]3(C(=O)N(Cc4cccc(NC(=O)[C@H](C)O)c4)c4ccccc43)[C@H]2C)cc1`, the z-score is 2.91 (inactive).
In the case of `Cc1ccc(S[C@]2(C(=O)O)CC(=O)N(C3CCCCC3)[C@@H]2c2ccc(CO)cc2I)cc1` it was 0.692 (inactive); in that of `O=C1C[C@]2(c3ccc([N+](=O)[O-])cc3)C(=O)N(C3CC3)c3cc(CO)ccc3[C@H]2N1CC12CC3CC(CC(C3)C1)C2`, -0.0621 (inactive).
In the case of `COCCCNC(=O)[C@@]1(Sc2ccc(C)cc2)CC(=O)N(C2Cc3ccccc3C2)[C@@H]1c1ccc(CO)cc1` it was -0.562 (inactive); in that of `O=C1OCCC=C[C@H]2OC34C=CCN(c5ccc6ccccc6c5)C(=O)[C@H]3N(CCCO)C(=O)[C@@H]4C12` (stereo not given in full), -0.568 (inactive).
The result for `COC(=O)[C@@]1(Cc2ccc(F)cc2)[C@H]2c3cc(C(=O)N(C)C)n(CCc4ccc(OC)c(Br)c4)c3C[C@H]2CN1C(=O)c1ccccc1` reads -1.04 (inactive); that for `[N-]=[N+]=Nc1ccccc1C[C@@]1(C(N)=O)N=C(c2ccc(OCCCO)cc2)O[C@@H]1c1ccccc1N=[N+]=[N-]`, 25.3 (active).
Consider `O=C(NCc1ccc(F)cc1)[C@H]1C[C@H]2C(=O)NCC(=O)N2[C@H]1c1ccc(O)cc1`, for which the z-score was 0.285 (inactive).
In the case of `C=CCNC(=O)[C@@H]1[C@H]2C(=O)O[C@H](c3ccccc3)[C@H](c3ccccc3)N2[C@H](c2ccccc2OCCO)[C@@]12C(=O)Nc1ccc(C#CCCO)cc12` it was 1.15 (inactive); in that of `CCOC(=O)C[C@H]1[C@H](OC(=O)Cc2ccc3c(c2)OCO3)[C@@H](NC(=O)C2CCCCC2)c2cc(OCCCO)ccc2N1C(=O)c1ccccc1`, 0.569 (inactive).
